Screening data (PubChem BioAssay)
A selection: hits, their analogues and other compounds. The true share with any hit is near 1.3%.
S1P4 ag – S1P4 receptor agonists, primary screen, cell-based. 0.35% of 220,000 active. AID 1509, 2009. activation, % at 4.98 µM. S1P4-expressing cell line, agonist reporter assay. Sphingosine 1-phosphate receptor 4 (Homo sapiens), O95977; in the data active = activation above about 11%;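 note: 0% = DMSO vehicle and 100% = reference agonist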
GALR2 ag – GALR2 receptor agonists, primary screen, cell-based; 0.48% of 140,000 active; Galanin receptor type 2 (Homo sapiens), O43603; activation, % (no concentration beside the values); GALR2-expressing cells, agonist activation read-out; in the data active = activation above about 5%, passing the limit was not always enough;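 note: 0% = vehicle buffer wells and 100% = reference agonist at full effect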
S1P4 antag – S1P4 receptor antagonists, primary screen, cell-based | S1P4-expressing cells, antagonist mode, reporter read-out | inhibition, % at 4.98 µM | 0.26% of 220,000 active | AID 1510, 2009; in the data active = inhibition above about 29%;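 note: 0% = wells stimulated with agonist and 100% = vehicle wells without agonist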
S1P3 antag – S1P3 receptor antagonists, primary screen, cell-based. Sphingosine 1-phosphate receptor 3 (Homo sapiens), Q99500. CHO S1P3 NFAT-BLA reporter, FRET fluorescence, antagonist mode. inhibition, % at 4.98 µM. 0.27% of 170,000 active. AID 485, 2006;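 active = inhibition above the plate cutoff, the mean inhibition of test wells on that plate plus 3 SD, cut at about 28% in these data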;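 note: cells challenged with S1P at its EC80 of 0.8 µM; blue over green emission ratio from cleaved BLA substrate after 4 h stimulation; 0% = S1P-stimulated wells and 100% = unstimulated DMSO-only wells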
Target sequence (Q99500 whole entry, looked up): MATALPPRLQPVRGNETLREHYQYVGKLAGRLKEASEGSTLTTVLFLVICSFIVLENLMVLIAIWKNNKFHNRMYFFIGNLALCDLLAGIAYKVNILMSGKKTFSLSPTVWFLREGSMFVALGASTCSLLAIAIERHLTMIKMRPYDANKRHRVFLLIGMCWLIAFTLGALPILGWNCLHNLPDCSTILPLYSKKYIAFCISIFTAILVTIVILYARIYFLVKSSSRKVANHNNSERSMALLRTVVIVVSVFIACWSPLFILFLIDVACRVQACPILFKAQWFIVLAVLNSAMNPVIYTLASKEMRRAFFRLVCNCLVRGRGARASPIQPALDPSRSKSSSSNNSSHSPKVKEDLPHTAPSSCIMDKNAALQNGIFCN
GALR2 blocker – GALR2 antagonists in receptor-expressing cells, primary screen | Galanin receptor type 2 (Homo sapiens), O43603 | AID 828, 2007 | inhibition, % at 4 µM | 0.39% of 140,000 active | antagonist mode; in the data active = inhibition above about 27%;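 note: cells stimulated with galanin 1-16 at roughly its EC80; 0% = agonist challenge control and 100% = basal control without agonist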
S1P4 agonist cf – S1P4 receptor agonists, retest, confirmation, cell-based, high throughput; shares compounds with S1P4 ag; S1P4 agonist cell-based reporter assay; activation, % at 4.98 µM; 7% of 740 active; AID 1523, 2009; in the data active = activation above about 12%;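 note: 0% = vehicle and 100% = full reference agonist response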
S1P1 ag – S1P1 receptor agonists, human, counter-screen for S1P4 agonist project, cell-based. shares compounds with S1P4 ag. S1P1 agonist cell-based assay, activation. activation, % at 4.98 µM. 4% of 740 active. AID 1563, 2009; in the data active = activation above about 21%;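 note: 0% = vehicle wells and 100% = reference agonist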
Starred values were filed as active, the others as inactive.

How did Cc1cccc(N=Cc2cc3c(cc2[N+](=O)[O-])OCO3)c1 do in these assays?
S1P4 ag: 16*; GALR2 ag: -2; S1P4 antag: -2; GALR2 blocker: 7; S1P4 agonist cf: -1; S1P1 ag: 15

What do the screens show for `CC(=O)Nc1ccc(S(=O)(=O)N2CCN(CC3CC4C=CC3C4)CC2)cc1` (stereo not drawn)?
S1P4 ag: 2; S1P4 antag: -23; S1P3 antag: -5

How did C/C(=N\N1CCN(Cc2ccc(Cl)cc2)CC1)c1ccc(F)cc1 do in these assays?
S1P4 ag: 75*; S1P4 antag: -2; S1P3 antag: 2; S1P4 agonist cf: -2; S1P1 ag: 4

How did O=C(Nc1ccc2ccccc2c1)N1CCN(c2ncccc2C(F)(F)F)CC1 do in these assays?
S1P4 ag: 16*; GALR2 ag: -1; S1P4 antag: -14; S1P3 antag: 6; GALR2 blocker: 7; S1P4 agonist cf: -1; S1P1 ag: 2

Results for O=C(O)CC1S/C(=N/N=C/C2CC=CCC2)NC1=O (stereo not drawn) ?
S1P4 ag: 0; S1P4 antag: 8; S1P3 antag: -12

How did O=C(NC(Cc1c[nH]c2ccccc12)C(=O)O)c1ccco1 (stereo not drawn) do in these assays?
S1P4 ag: -2; GALR2 ag: -1; S1P4 antag: -16; GALR2 blocker: -16

What do the screens show for `O=[N+]([O-])c1cc(Oc2cccnc2)cc([N+](=O)[O-])c1`?
S1P4 ag: -1; GALR2 ag: -1; S1P4 antag: -9; S1P3 antag: -4; GALR2 blocker: 5

Results for Cc1ccc(CNC(=O)C2CN(S(C)(=O)=O)c3cc(Cl)ccc3O2)cc1 (stereo not drawn) ?
S1P4 ag: 63*; S1P4 antag: -23; S1P3 antag: -13; S1P4 agonist cf: -2; S1P1 ag: 3

How did COc1cccc(NC(=O)C2CCCN(S(=O)(=O)c3cccc4nonc34)C2)c1 (stereo not drawn) do in these assays?
S1P4 ag: 1; S1P4 antag: -14; S1P3 antag: 1

Results for C=CCn1c(SCC(=O)Nc2cccnc2Cl)nnc1-c1ccc(C(C)(C)C)cc1 ?
S1P4 ag: 2; GALR2 ag: 0; S1P4 antag: -23; S1P3 antag: -29; GALR2 blocker: -4

How did CCOC(=O)c1cc2c(=O)n3ccccc3nc2n(CCCOC)c1=NC(=O)C(C)(C)C do in these assays?
S1P4 ag: 16*; GALR2 ag: 12*; S1P4 antag: -14; GALR2 blocker: -21; S1P4 agonist cf: 2; S1P1 ag: 5

How did Cc1ccc(-c2nnc(N3CCCCC3)c3ccccc23)cc1S(=O)(=O)NCC1CCCO1 (stereo not drawn) do in these assays?
S1P4 ag: 0; GALR2 ag: 0; S1P4 antag: -18; GALR2 blocker: -14

What do the screens show for `NC(=S)N/N=C/c1coc2ccc(F)cc2c1=O`?
S1P4 ag: 36*; S1P4 antag: -1; S1P3 antag: 11; S1P4 agonist cf: -1; S1P1 ag: 1

What do the screens show for `Cc1ccc(/C=N/NC(=O)c2cccnc2)s1`?
S1P4 ag: 13*; S1P4 antag: -1; S1P3 antag: 10; S1P4 agonist cf: -1; S1P1 ag: 0

Results for COc1ccc(C(C)=O)cc1CSc1nc2ccccc2c(=O)n1-c1cccc(C)c1 ?
S1P4 ag: -1; GALR2 ag: -1; S1P4 antag: -2; S1P3 antag: -1; GALR2 blocker: 15

How did Nc1nc2nonc2nc1N do in these assays?
S1P4 ag: 0; S1P4 antag: -7; S1P3 antag: 7

What do the screens show for `CCOC(=O)c1c(NC(C)=O)sc2c(O)c(Br)cc(Br)c12`?
S1P4 ag: 62*; GALR2 ag: -2; S1P4 antag: -10; S1P3 antag: -9; GALR2 blocker: -3; S1P4 agonist cf: -2; S1P1 ag: -6

What do the screens show for `Cc1ccccc1/C=N\NC(=O)c1ccc(Cn2cccn2)o1`?
S1P4 ag: 47*; GALR2 ag: -1; S1P4 antag: -16; S1P3 antag: 13; GALR2 blocker: 4; S1P4 agonist cf: -2; S1P1 ag: -3

What do the screens show for `CCOc1ccccc1OCCCCCc1c(C)n[nH]c1C`?
S1P4 ag: 11*; GALR2 ag: 0; S1P4 antag: 0; S1P3 antag: -3; GALR2 blocker: -4; S1P4 agonist cf: 11*; S1P1 ag: 3

How did OC1(c2cccnc2)CCN(Cc2nnnn2Cc2ccccc2)CC1 do in these assays?
S1P4 ag: 53*; S1P4 antag: 0; S1P3 antag: -2; S1P4 agonist cf: -2; S1P1 ag: 5

Results for Cc1nc2sc(C(N)=O)c(N)c2c(C)c1CC(=O)c1ccccc1 ?
S1P4 ag: 2; S1P4 antag: 2; S1P3 antag: 11

What do the screens show for `COc1ccc(Cl)cc1C(=O)Nc1ccc(Br)c(C)n1`?
S1P4 ag: 0; S1P4 antag: -2; S1P3 antag: 4

Results for Cc1cc(C(=O)COC(=O)CCc2nc3ccccc3c(=O)[nH]2)c(C)n1CC1CCCO1 (stereo not drawn) ?
S1P4 ag: 1; S1P4 antag: -6; S1P3 antag: -4

How did N#C/C(=C/c1ccco1)C(N)=S do in these assays?
S1P4 ag: -2; S1P4 antag: 5; S1P3 antag: -13

What do the screens show for `NC(=S)c1cc2ccc(O)cc2oc1=O`?
S1P4 ag: 67*; GALR2 ag: 14*; S1P4 antag: -40; GALR2 blocker: -1; S1P4 agonist cf: 17*; S1P1 ag: 20

How did Cc1ccccc1-n1c(C)nnc1SCC(=O)N(C)C1CCS(=O)(=O)C1 (stereo not drawn) do in these assays?
S1P4 ag: -1; S1P4 antag: 12; S1P3 antag: -9

What do the screens show for `CCCn1ncc(CN2CCN(Cc3ccsc3)C(CCO)C2)c1C` (stereo not drawn)?
S1P4 ag: 0; S1P4 antag: -10; S1P3 antag: 4

What do the screens show for `CCc1nnc(NC(=O)c2ccc(S(=O)(=O)N3CCc4ccccc4C3)cc2)s1`?
S1P4 ag: -1; GALR2 ag: -2; S1P4 antag: -20; S1P3 antag: -4; GALR2 blocker: 6

Results for CC1CN(S(=O)(=O)c2ccc(C(=O)Nc3nnc(-c4ccccn4)o3)cc2)CC(C)O1 (stereo not drawn) ?
S1P4 ag: 1; S1P4 antag: 7; S1P3 antag: -17
